# Reference: PubChem BioAssay (NCI)
# Compounds without any hit were thinned out: in the full panel of roughly 83,000, 20% have a hit.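 48-hour exposure, single concentration, 96-well plates; percent growth endpoint where 0 means no net growth. Active: below 10.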 A number with no mark means an inactive call. Calls of active or inactive are those of the source.
# Test system: NCI-H23 lung
# Test: NCI-60 one-dose screen, 48 h (100 = growth as untreated, 0 = no growth, -100 = all killed)
# Settings: 10 µM unless noted
row,SMILES,growth
1,Nc1cc2nc3ccccc3sc-2cc1=O,50%
2,COc1ccc(C(=O)/C=C/c2c(Cl)c3c(c(OC)c2Cl)OCC(=O)N3)cc1,43.1%
3,COc1cc(NCCCCN=C(N)NC(N)=NC(C)C)c2ncccc2c1,-31.5% (active)
4,CC/C=C\C[C@H](F)C/C=C1/C(=O)C=C[C@@H]1C/C=C\CCCC(=O)OC,-12.6% (active)
5,C=C(CN1CCN(c2cccc(C(F)(F)F)n2)CC1)c1ccc(C(=O)Nc2ccccc2N)cc1,35.5%
6,Cn1cc(-c2csc(-c3cn(C)c4ncccc34)n2)c2ccccc21,41.8%
7,COc1ccc2nc3cc(Cl)ccc3c(N3CCN(c4nccc(Nc5ccc(Cl)cc5)n4)CC3)c2c1,86.4%
8,CCN(CC)CCCC(C)N/C(=C1\C(=O)NC(=O)\C1=C(/NC(C)CCCN(CC)CC)c1cccc(OC)c1)c1cccc(OC)c1 (stereo unspecified),-22% (active)
9,CC(=O)C1=C(O)C=C2Oc3c(C(=O)/C=C/c4ccccc4)c(O)c(C)c(O)c3[C@]2(C)C1=O,42.4%
10,O=C1/C(=C/c2ccc(Cl)c(Cl)c2)CN(C(=O)CCN2CCC(=NO)CC2)C/C1=C\c1ccc(Cl)c(Cl)c1,-73.4% (active)
11,CCOC(=O)/C=C/C(=O)[C@H](CC(C)C)NC(=O)[C@H](Cc1ccccc1)NC(=O)OCc1ccccc1,91%
12,Cc1cc2cc3cc(C)c(N(C)C)cc3[n+](C)c2cc1N(C)C,28.3%
13,COC(=O)[C@@H]1CC[C@]2(C)[C@H](CC[C@@H]3O[C@@]32C)[C@@]1(C)CC(=O)c1ccoc1,98.5%
14,O=C(O)c1ccccc1Nc1cccc(S(F)(F)(F)(F)F)c1,96.8%
15,COc1ccc(C2c3ccc4ccccc4c3Oc3ncnc(N)c32)cc1 (stereo unspecified),83%
16,CN1CCN(Cc2ccc(NC(=O)c3cncc(C#Cc4cnc(N)c5cccnc45)c3)cc2C(F)(F)F)CC1,11.4%
17,COc1ccc(OCC(=O)Nc2ccc(-c3nc4ccccc4s3)cc2C)cc1,69.3%
18,Oc1ccc2c(=S)cc(-c3ccc(Br)cc3)oc2c1O,-13.7% (active)
19,O=C1CC(c2nc3ccccc3s2)CN1C1CCCCC1 (stereo unspecified),90.4%

row,SMILES,growth
1,COc1cccc(-n2cc(-c3nc(Nc4cc(C)[nH]n4)c4ccccc4n3)nn2)c1,61.1%
2,CCN(CC)CC#CCOC(=O)[C@]1(C)CCC[C@@]2(C)[C@H]1CC(C=O)=C1C=C(C(C)C)CC[C@@H]12,60.2%
3,CC(=O)Nc1ccc2c(c1)c(NC(C)=O)nn2C(=O)Nc1ccc(Cc2ccccc2)cc1,26.8%
4,Cc1cc(Nc2nc(N3CCNCC3)nc3ccccc23)n[nH]1,96.4%
5,COC(=S)SCN(CSC(=S)OC)c1ccc(Cl)cc1,80%
6,CCN(CC)CCC(=O)Nc1ccc(Cn2nnc3c2C(=O)c2nnn(Cc4ccc(NC(=O)CCN(CC)CC)cc4)c2C3=O)cc1,-24.6% (active)
7,O=C(CCCCN1CCOCC1)Nc1ccc(Cn2nnc3c2C(=O)c2nnn(Cc4ccc(NC(=O)CCCCN5CCOCC5)cc4)c2C3=O)cc1,-18% (active)
8,COc1ccc(C(=O)c2sc3nc(-c4ccccc4OC)ccc3c2N)cc1OC,63.2%
9,O=C1C[C@H](N2C(=O)c3ccccc3S2(=O)=O)C2CO[C@@H]1O2,89.3%
10,CC(=O)C1=C(O)C=C2Oc3c(C(=O)/C=C/c4cc(C(F)(F)F)cc(C(F)(F)F)c4)c(O)c(C)c(O)c3[C@]2(C)C1=O,-55.8% (active)
11,CCN(CC)c1ccc(/C=C/C2=[N+](C)c3ccccc3C2(C)C)cc1,18.6%
12,c1ccc2c(Nc3cccc4ccccc34)cccc2c1,73.4%
13,CCCCCCCCCCCCCC(=O)C(C)N (stereo unspecified),51.6%
14,CCOC(=O)C(CC)n1c(=O)c2cc(OC)c(OC)cc2c2cnc3[nH]ccc3c21 (stereo unspecified),66%
15,O=C1C2CC=CCC2C(=O)N1CNc1ccc(Cl)cc1 (stereo unspecified),94.2%
16,Cc1ccc(SCN2CCN(c3cccc(Cl)c3)CC2)cc1,94.4%
17,Cc1nc2nc(N)nc(N)c2nc1C,91.5%
18,CSc1[nH]c2ncnc(N)c2c1C#N,91.4%
19,O=C(CN1CCOCC1)Nc1ccc(Cn2nnc3c2C(=O)c2nnn(Cc4ccc(NC(=O)CN5CCOCC5)cc4)c2C3=O)cc1,-21.1% (active)

# Test system: NCI-H226 lung
# Test: as above
# Settings: 10 µM unless noted
row,SMILES,growth
1,Nc1cc2nc3ccccc3sc-2cc1=O,84.4%
2,COc1ccc(C(=O)/C=C/c2c(Cl)c3c(c(OC)c2Cl)OCC(=O)N3)cc1,62.9%
3,COc1cc(NCCCCN=C(N)NC(N)=NC(C)C)c2ncccc2c1,94.3%
4,CC/C=C\C[C@H](F)C/C=C1/C(=O)C=C[C@@H]1C/C=C\CCCC(=O)OC,25.4%
5,C=C(CN1CCN(c2cccc(C(F)(F)F)n2)CC1)c1ccc(C(=O)Nc2ccccc2N)cc1,84.2%
6,Cn1cc(-c2csc(-c3cn(C)c4ncccc34)n2)c2ccccc21,74.8%
7,COc1ccc2nc3cc(Cl)ccc3c(N3CCN(c4nccc(Nc5ccc(Cl)cc5)n4)CC3)c2c1,99.8%
8,CCN(CC)CCCC(C)N/C(=C1\C(=O)NC(=O)\C1=C(/NC(C)CCCN(CC)CC)c1cccc(OC)c1)c1cccc(OC)c1 (stereo unspecified),-21.3% (active)
9,CC(=O)C1=C(O)C=C2Oc3c(C(=O)/C=C/c4ccccc4)c(O)c(C)c(O)c3[C@]2(C)C1=O,53.9%
10,O=C1/C(=C/c2ccc(Cl)c(Cl)c2)CN(C(=O)CCN2CCC(=NO)CC2)C/C1=C\c1ccc(Cl)c(Cl)c1,-40.6% (active)
11,CCOC(=O)/C=C/C(=O)[C@H](CC(C)C)NC(=O)[C@H](Cc1ccccc1)NC(=O)OCc1ccccc1,102%
12,Cc1cc2cc3cc(C)c(N(C)C)cc3[n+](C)c2cc1N(C)C,51.6%
13,COC(=O)[C@@H]1CC[C@]2(C)[C@H](CC[C@@H]3O[C@@]32C)[C@@]1(C)CC(=O)c1ccoc1,91.8%
14,O=C(O)c1ccccc1Nc1cccc(S(F)(F)(F)(F)F)c1,88.9%
15,COc1ccc(C2c3ccc4ccccc4c3Oc3ncnc(N)c32)cc1 (stereo unspecified),63.9%
16,CN1CCN(Cc2ccc(NC(=O)c3cncc(C#Cc4cnc(N)c5cccnc45)c3)cc2C(F)(F)F)CC1,-18.6% (active)
17,COc1ccc(OCC(=O)Nc2ccc(-c3nc4ccccc4s3)cc2C)cc1,51%
18,Oc1ccc2c(=S)cc(-c3ccc(Br)cc3)oc2c1O,90.5%
19,O=C1CC(c2nc3ccccc3s2)CN1C1CCCCC1 (stereo unspecified),94.6%

row,SMILES,growth
1,COc1cccc(-n2cc(-c3nc(Nc4cc(C)[nH]n4)c4ccccc4n3)nn2)c1,49.9%
2,CCN(CC)CC#CCOC(=O)[C@]1(C)CCC[C@@]2(C)[C@H]1CC(C=O)=C1C=C(C(C)C)CC[C@@H]12,76%
3,CC(=O)Nc1ccc2c(c1)c(NC(C)=O)nn2C(=O)Nc1ccc(Cc2ccccc2)cc1,62.7%
4,Cc1cc(Nc2nc(N3CCNCC3)nc3ccccc23)n[nH]1,86.5%
5,COC(=S)SCN(CSC(=S)OC)c1ccc(Cl)cc1,69.9%
6,CCN(CC)CCC(=O)Nc1ccc(Cn2nnc3c2C(=O)c2nnn(Cc4ccc(NC(=O)CCN(CC)CC)cc4)c2C3=O)cc1,-49.5% (active)
7,O=C(CCCCN1CCOCC1)Nc1ccc(Cn2nnc3c2C(=O)c2nnn(Cc4ccc(NC(=O)CCCCN5CCOCC5)cc4)c2C3=O)cc1,-52.2% (active)
8,COc1ccc(C(=O)c2sc3nc(-c4ccccc4OC)ccc3c2N)cc1OC,63%
9,O=C1C[C@H](N2C(=O)c3ccccc3S2(=O)=O)C2CO[C@@H]1O2,96.1%
10,CC(=O)C1=C(O)C=C2Oc3c(C(=O)/C=C/c4cc(C(F)(F)F)cc(C(F)(F)F)c4)c(O)c(C)c(O)c3[C@]2(C)C1=O,-56.5% (active)
11,CCN(CC)c1ccc(/C=C/C2=[N+](C)c3ccccc3C2(C)C)cc1,9.04% (active)
12,c1ccc2c(Nc3cccc4ccccc34)cccc2c1,72.3%
13,CCCCCCCCCCCCCC(=O)C(C)N (stereo unspecified),87.9%
14,CCOC(=O)C(CC)n1c(=O)c2cc(OC)c(OC)cc2c2cnc3[nH]ccc3c21 (stereo unspecified),49.4%
15,O=C1C2CC=CCC2C(=O)N1CNc1ccc(Cl)cc1 (stereo unspecified),90.5%
16,Cc1ccc(SCN2CCN(c3cccc(Cl)c3)CC2)cc1,80.9%
17,Cc1nc2nc(N)nc(N)c2nc1C,94.6%
18,CSc1[nH]c2ncnc(N)c2c1C#N,73.6%
19,O=C(CN1CCOCC1)Nc1ccc(Cn2nnc3c2C(=O)c2nnn(Cc4ccc(NC(=O)CN5CCOCC5)cc4)c2C3=O)cc1,-27.4% (active)
